The source made the active and inactive calls. How the calls were made is not given here.

Pantothenate synthetase (Mycobacterium tuberculosis (strain ATCC 25618 / H37Rv)), sequence (P9WIL5 whole entry, looked up): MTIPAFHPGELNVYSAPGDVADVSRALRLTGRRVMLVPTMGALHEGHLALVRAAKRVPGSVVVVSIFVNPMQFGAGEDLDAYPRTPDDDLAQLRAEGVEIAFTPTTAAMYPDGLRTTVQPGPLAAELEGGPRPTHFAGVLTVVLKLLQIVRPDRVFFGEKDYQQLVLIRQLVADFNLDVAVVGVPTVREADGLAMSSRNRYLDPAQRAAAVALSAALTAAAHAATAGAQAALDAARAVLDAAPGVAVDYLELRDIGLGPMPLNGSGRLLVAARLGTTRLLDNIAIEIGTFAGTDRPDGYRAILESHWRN

The assay addresses Pantothenate synthetase (Mycobacterium tuberculosis (strain ATCC 25618 / H37Rv)) (UniProt P9WIL5). Kind of assay: Recombinant Mtb pantothenate synthetase (PanC) inhibitors, coupled enzyme, confirmatory (AID 375).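 Further: 0% = full reaction with vehicle and 100% = no enzyme background.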 The settings on record: coupled enzyme assay; at 10 µM, hits give high values.
The term inhibition denotes the percentage by which the read-out fell short of the control. For the compound `Cc1cc(O)c(-c2cc(C(=O)Nc3ccc(S(=O)(=O)N4CCOCC4)cc3)[nH]n2)cc1C`, the inhibition was 0% (inactive).

With `Nc1nnc(SCC(=O)N2CCN(c3ccccc3)CC2)n1-c1ccccc1`, the inhibition was 7% (inactive).

`O=C(CN1C(=O)CCS(=O)(=O)c2ccccc21)NCc1ccc(F)cc1`: the inhibition was 3% (inactive).

With `CC12CCC(C(=O)O)(c3nc(C#N)c(C#N)nc31)C2(C)C` (stereo not given), the inhibition was 13% (inactive).

`COCCN1C(=O)C(=O)/C(=C(/O)c2ccc(OC(C)C)cc2)C1c1cccnc1` (stereo not given): the inhibition was 0% (inactive).

`O=C(Cc1c[nH]c2ccccc12)N1CCc2ccccc21`: the inhibition is 3% (inactive).

With `O=C(CN1C(=O)COCC1=O)N1CCOCC1`, the inhibition was 0% (inactive).

On to `CCn1c(=O)cc(OCC(=O)Nc2cc(C)ccn2)c2ccccc21`, for which the inhibition is 0% (inactive).

`CCn1c(=N)n(CC(=O)C23CC4CC(CC(C4)C2)C3)c2ccccc21`: the inhibition was 0% (inactive).

For `COc1ccc(OCCOC(=O)c2cccc(-n3cnnn3)c2)cc1`, the inhibition was 0% (inactive).

With `CC1CN(CC(O)COc2ccccc2C(C)(C)C)CC(C)O1` (stereo not given), the inhibition is 0% (inactive).

For `O=S(=O)(NCC1CCCO1)c1ccc(S(=O)(=O)N2CCc3ccccc3C2)cc1` (stereo not given), the inhibition was 5% (inactive).

For the compound `CC1CCN(CCc2nc3cc(NS(=O)(=O)c4ccc(F)cc4)ccc3n2C)CC1`, the inhibition was 5% (inactive).

`COCCCn1c(SCC(=O)N2CCc3ccccc32)nnc1-c1ccoc1C`: the inhibition is 9% (inactive).

Take `CC(=O)C1=C(C)NC(C)=C(C(C)=O)C1c1cccs1`: the inhibition was 0% (inactive).

Turning to `COc1ccccc1C(=O)NCC(=O)Nc1ccccc1`, the inhibition was 0% (inactive).

Turning to `CCC(NS(=O)(=O)c1ccc(C)cc1)C(=O)N1CCC2(O)CCCCC2C1` (stereo not given), the inhibition was 6% (inactive).

Take `CCOC(=O)c1ccc(N2C(=O)CC(Sc3nnc(C)s3)C2=O)cc1` (stereo not given): the inhibition is 0% (inactive).

For `COc1ccc(C2C(C(C)=O)=C(O)C(=O)N2C)c(OC)c1` (stereo not given), the inhibition was 0% (inactive).

Turning to `CCn1c(SCc2cccc(C(F)(F)F)c2)nnc1-c1ccco1`, the inhibition was 0% (inactive).

As for `Cc1ccccc1Cn1c(=O)c2c(nc3n2CCCN3Cc2ccccc2)n(C)c1=O`, the inhibition is 0% (inactive).

`CCN=C1SC(CC(=O)Nc2ccccc2OCC)C(=O)N1CC` (stereo not given): the inhibition was 0% (inactive).

With `Nc1nc(N2C(=O)C3CC=CCC3C2=O)nn1-c1ccccc1` (stereo not given), the inhibition is 0% (inactive).

Take `O=C(CSc1nc2ccsc2c(=O)n1NC(=O)c1ccccc1)Nc1nccs1`: the inhibition is 0% (inactive).

In the case of `O=C(COC(=O)c1cc(-c2ccco2)nc2ccccc12)NCc1ccc2c(c1)OCO2`, the inhibition was 0% (inactive).

On to `O=C(Nc1ccc(S(=O)(=O)Nc2ccc(Cl)cc2)cc1)C1CCCO1` (stereo not given), for which the inhibition is 4% (inactive).

As for `Cc1ccccc1-n1c(=O)cc(N2CCN(C(=O)c3ccco3)CC2)[nH]c1=O`, the inhibition is 0% (inactive).

As to `Cn1c(=O)c2c(-c3ccncc3)c3c(nc2n(C)c1=O)-c1ccccc1C3=O`, the inhibition was 0% (inactive).

For `CCCC(=O)Nc1cnc(NC(=O)c2cccc(F)c2)cc1C`, the inhibition is 0% (inactive).

For `CC(=O)C1=C(O)C(=O)N(c2ccc(C(=O)O)cc2)C1c1ccccc1` (stereo not given), the inhibition was 0% (inactive).

Turning to `COc1ccc(C)cc1S(=O)(=O)N(CC(=O)O)c1ccccc1`, the inhibition is 0% (inactive).

Turning to `COc1ccc(NC(C)=O)cc1NC(=O)CN1CCN(c2ccccn2)CC1`, the inhibition was 0% (inactive).

Turning to `CC1(C)NC(=O)N(CCCOc2ccc(Br)cc2Cl)C1=O`, the inhibition is 0% (inactive).

As for `O=C(O)C1CCCN1C(=O)c1cccs1` (stereo not given), the inhibition was 7% (inactive).

For the compound `CCCCOC(=O)Cn1c(=O)oc2ccc(C)cc21`, the inhibition was 0% (inactive).

Turning to `CC1CN(S(=O)(=O)c2ccc(Cl)c(C(F)(F)F)c2)CC(C)O1` (stereo not given), the inhibition is 0% (inactive).

As to `COCc1nnc(NS(=O)(=O)c2ccc(Br)cc2)s1`, the inhibition is 2% (inactive).

For the compound `Cc1c(NC(=O)c2ccc(CN3CCc4ccccc4C3)cc2)c(=O)n(-c2ccccc2)n1C`, the inhibition was 0% (inactive).

Take `O=c1c2ccccc2nc(SCc2nc(-c3ccccc3)no2)n1-c1ccc(F)cc1`: the inhibition is 0% (inactive).

Consider `CCOC(=O)c1cnn(-c2sc(C(=O)OCC)c(C)c2C(=O)OCC)c1N`, for which the inhibition was 0% (inactive).

The values above are taken from PubChem BioAssay.
